# Experimental data reported in paper PMC5540273 (PLoS ONE, 2017).
# Tested on: ZAP70
# Conditions: concentration: 1 μM,replicates: in singlicate; n = 1
# 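Further: KINOMEscan kinase panel screen.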
row,Structure (SMILES),%Inh [%]
1,COc1cccc(OC)c1C(=O)Nc1cccc(-c2nn3ccccc3c2-c2ccnc(Nc3cccc(F)c3)n2)c1 [GSK361065],0
2,Cl.c1ccc(Oc2ccc(Nc3ccnc4cc(-c5ccc(CN6CCNCC6)o5)ccc34)cc2)nc1 [GW567142],0
3,CNC(=O)c1ccccc1Nc1nc(Nc2cccc(CS(C)(=O)=O)c2)ncc1C.O=CO [GSK1520489],0
4,Cn1ccc2ncnc(Oc3ccc(NC(=O)Nc4cncc(C(F)(F)F)c4)c(Cl)c3)c21,0
5,Cc1cccc(-c2nc(Nc3ccncc3)c3sccc3n2)n1 [GW869641],14

# Tested on: T1, p38-alpha
# T1 construct: gene MAPK14
# Conditions: concentration: 1 μM,replicates: in singlicate; n = 1
row,Structure (SMILES),%Inh [%]
1,CSc1nccc(-c2c(-c3ccc(F)cc3)ncn2CCCN2CCOCC2)n1.Cl [SB-217146],67
2,C[C@@H]1CNc2c(sc3ccc4nc(-c5ccncc5)ccc4c23)C(=O)N1,0
3,CCOC(=O)N1CCC(n2cnc(-c3ccc(F)cc3)c2-c2ccnc(N)n2)CC1 [SB-219952],95.3
4,CN1CCN(CCCNc2nccc(-c3c(-c4ccc(F)cc4)nn4cc(C(N)=O)ccc34)n2)CC1 [GW622475],99.9
5,COc1cc(Nc2nccc(N3CCC(NC(=O)c4cccc(C#N)c4)C3)n2)cc(OC)c1OC (centres unmarked) [GSK1379751],23
6,O=C1NCCc2[nH]c(-c3ccncc3)cc21,2
7,O=C(Nc1cccc(C(F)(F)F)c1)c1cccc(Oc2ccc3nccn3n2)c1,0
8,CCN1CCN(CCCC(=O)Nc2n[nH]c3nc(-c4ccc(O)cc4)c(Br)cc23)CC1 [SB-731579],2
9,Cc1n[nH]c2cc(Nc3ccnc(Nc4cccc(CN5CCOCC5)c4)n3)ccc12 [GW682569],11
10,Cl.Cl.NC[C@H](CC1CCCCC1)NC(=O)c1ccc(-c2ccnc3[nH]ccc23)s1 [GSK1581428],0
11,Cc1ccc(Nc2ccnc(Nc3ccc4c(c3)CS(=O)(=O)C4)n2)cc1O.Cl [GW579362],96.8
12,CCNCC(Cc1ccccc1)NC(=O)c1cc(Br)c(-c2ccnc3[nH]ccc23)s1.Cl.Cl (centres unmarked) [GSK1383280],11
13,Cn1ccc2ncnc(Oc3ccc(NC(=O)Nc4cccc(C(F)(F)F)c4)c(F)c3)c21,12
14,CCCC(=O)Nc1n[nH]c2ncccc12 [SB-601436],0
15,Cn1ccc2ncnc(Oc3ccc(NC(=O)Nc4ccnc(C(F)(F)F)c4)c(Cl)c3)c21,18
16,CCn1c(-c2nonc2N)nc2cncc(Br)c21 [SB-738004],6
17,Cc1nnc(-c2ccc3occ(-c4ccc(S(C)=O)cc4)c3n2)o1 (centres unmarked),0
18,C[C@@H]1CCN(C(=O)N2CCCC2)C[C@@H]1N(C)c1ncnc2[nH]ccc12,5
19,CC(=O)Nc1ccc(-c2cc3ncnc(SCC(=O)O)c3s2)cc1,12
20,CC(C)c1nc(-c2cccc(NS(=O)(=O)c3ccccc3)c2)c(-c2ccnc(Nc3ccc4c(c3)CN(C)CC4)n2)s1 [GSK1649598],91.5
21,CC(C)S(=O)(=O)N1CCN(Cc2ccc3c(c2)nc(NC(=O)c2ccsc2)n3C[C@H](O)c2ccccc2)CC1 [GW635815],6
22,Cn1ccc2ncnc(Oc3ccc(NC(=O)Nc4cc(C(C)(C)C)on4)c(Cl)c3)c21,97.2
23,CS(=O)(=O)c1cccc(CNc2nc(Nc3ccc4c(c3)[C@@H]3C[C@@H]4CNC3=O)ncc2C(F)(F)F)c1,0
24,CC(=O)c1c(-c2ccncc2)[nH]c(-c2ccncc2)c1C [GW493036],34
25,Cc1cccc2c(-c3ccncc3)c(-c3ccc(F)cc3)nn12.Cl [GW461487],98.3
26,CN(c1ccc2c(c1)nc(NCc1ccc(F)cc1)n2C)c1ccnc(Nc2ccc(CS(C)(=O)=O)cc2)n1.Cl [GW813244],13
27,COC(=O)c1cccc(NC(=O)NC2CCN(c3ccnc(NCc4ccc(F)cc4)n3)CC2)c1 [GSK1379860],0
28,COc1cc2c(Nc3ccc(NC(=O)c4ccccc4)cc3)ncnc2cc1OCCCN1CCOCC1 [GSK301329],0
29,Nc1nccc(-c2ccc3c(N)n[nH]c3c2)n1 [GSK1034945],0
30,COc1ccc(Nc2nccc(N3CCC(NC(=O)c4cccc(C#N)c4)C3)n2)cc1 (centres unmarked) [GSK1379730],5
